Bioassay records (PubChem BioAssay)
p53ts 32C tox: cytotoxicity in p53ts cells at permissive temperature | 0.93% of 130,000 active | AID 924 | H1299-p53A138V at 32C, ATP luminescence viability, 24 h | Potency, µM (series often up to 46.1 µM), without a hit: top-dose activity change, negative = cytotoxicity, actives largely listed as cytotoxic;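 also: 0% = DMSO and -100% = full killing by reference compound; nearly all actives have a fitted effect of over 55% in size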
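H1299-p53 A138V cells (temperature-sensitive p53) exposed 24 h to up to 46 uM compound at 32C, where p53 is wild-type in conformation. Viability read as ATP luminescence and normalised to DMSO and 100 uM tamoxifen. AC50 fitted with the Hill equation.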
ERK AVP inh: blocks ERK signaling stimulated by vasopressin | HEK293-V1b, vasopressin-stimulated pERK AlphaScreen | Potency, µM (titrated, usually from 57.5 µM), inactives show at the highest dose activity, negative = inhibition, most hits filed as inhibitors | 0.99% of 72,000 active | AID 995; also: % is scaled to controls: 0 for no effect and ±100 for the full control effect; nearly all actives have a fitted effect of over 55% in size
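Phosphorylated ERK1/2 detected via AlphaScreen bead proximity in lysates of V1b-expressing HEK293 cells given 25 nM vasopressin for 5 min after 30 min compound exposure (37 °C). AC50 from Hill equation; basal DMSO 0%, vasopressin 100%.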
p53ts 39C kill: kills p53ts cells at the nonpermissive temperature; H1299-p53A138V viability at 39C, ATP luminescence, 24 h; Potency, µM (series often up to 46.1 µM), inactives show at the top dose activity change, negative = cell killing, usual class: cytotoxic; 1.5% of 130,000 active; AID 902; also: % is scaled to controls: 0 for no effect and ±100 for the full control effect; nearly all actives have a fitted effect of over 55% in size
Peg3 imprint: induces erasure of genomic imprints in mouse ES cells | mouse ES Peg3-LacZ reporter, beta-gal luminescence, 40 h | Potency, µM (top dose mostly 60.7 µM), for the others: top-dose activity change, positive = activation, most hits filed as activators | 0.02% of 110,000 active
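Gelatin-coated wells received 300 freshly trypsinized female ES cells with a Peg3LacZ-Neo reporter on the maternal allele, then incubated 40 hours at 37C. BetaGlo was added for 5 minutes at room temperature before a single luminescence read.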
IkB sig inh: IkB pathway inhibition in ABC-DLBCL cells | ABC-DLBCL IkBa-CBG/CBR dual luciferase ratio, 4 h; response scale: scaled: untreated 0%, proteasome inhibitor 100% | 0.04% of 110,000 active | AID 445 | Potency, µM (top dose mostly 57.1 µM), without a hit: top-dose IkBa stabilization activation; active = well fitted curve in the direction sought with a large enough effect in the signal ratio, not every such curve was filed as active; inconclusive = small, poorly fitted or top-dose-only effect, or a change in a side signal; the % refers to the signal ratio;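 also: the direction sought is a rising ratio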
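In this assay, an IκBα–CBG68 fusion accumulates when IKK-driven degradation is blocked; native CBR normalizes for cell number. OCI-Ly3 cells were treated 4 h with compound and doxycycline, then green and red light read after Chroma-Glo addition.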
* marks the source's active call; other numbers are inactive results; [ ] = dose if it differs, or a comment. Rows were chosen to be rich in hits. Some 2.3% of all compounds tested hit in one or more screens of this group. Unless noted, calls follow the shape of the dose curve; as a rule, active = well fitted curve in the direction sought with a large enough effect; inconclusive = small, poorly fitted or top-dose-only effect, or another doubt; inactive = no such curve, though single readings can be large; an effect the other way counts as inactive or inconclusive. Potency is read from the fitted curve at half-maximal effect.

Results for N=C(N)S[C@H]1c2ccccc2-c2cc([N+](=O)[O-])ccc21 ?
p53ts 32C tox: -3%[9.22 µM]; ERK AVP inh: -7%[11.5 µM]; p53ts 39C kill: 3%[9.22 µM]; Peg3 imprint: 2%[10.9 µM]; IkB sig inh: 2%[11.4 µM]

How did COc1cccc(-c2cncnc2NCc2ccccc2)c1 do in these assays?
p53ts 32C tox: -9%; ERK AVP inh: 20µM*; p53ts 39C kill: -10%; Peg3 imprint: -10%; IkB sig inh: 3%[11.4 µM]

How did C[C@H]1C[C@H]2[C@H]3CCC4=CC(=O)C=C[C@@]4(C)[C@]3(F)[C@H](O)C[C@]2(C)[C@@]1(O)C(=O)COP(=O)(O)O do in these assays?
p53ts 32C tox: 1%[9.22 µM]; p53ts 39C kill: 3%[9.22 µM]; Peg3 imprint: -1%[10.9 µM]; IkB sig inh: 7%[11.4 µM]

How did CSc1ccc(/C=C/c2nc3ccccc3n2S(=O)(=O)c2ccc(Br)cc2)cc1 do in these assays?
p53ts 32C tox: 3.2µM*; p53ts 39C kill: 1.1µM*; Peg3 imprint: -22%[10.9 µM]; IkB sig inh: inconclusive

Results for CCc1ccc2oc(-c3cc(N)ccc3O)nc2c1 ?
p53ts 32C tox: 13µM*; ERK AVP inh: -8%; p53ts 39C kill: 13µM*; Peg3 imprint: -71%; IkB sig inh: inconclusive

How did CN1CCN(S(=O)(=O)c2ccc(SCCOc3ccccc3)nc2)CC1 do in these assays?
p53ts 32C tox: 1%; ERK AVP inh: 25µM*; p53ts 39C kill: -16%; Peg3 imprint: -3%; IkB sig inh: inconclusive

Results for NC(=O)C1CCN(C(=O)c2ccc(NC(=O)c3nsc4ccccc34)cc2)CC1 ?
p53ts 32C tox: 2µM*; p53ts 39C kill: 2.5µM*; Peg3 imprint: -32%[10.9 µM]; IkB sig inh: inconclusive

What do the screens show for `O=C(Nc1ccc(Cl)cc1)Nc1ccc2c(c1)N1CCN=C1S2`?
p53ts 32C tox: -6%; ERK AVP inh: 32µM*; p53ts 39C kill: -8%; Peg3 imprint: -13%; IkB sig inh: 0%

How did CN(Cc1ccco1)c1cc(-c2ccoc2)ncn1 do in these assays?
p53ts 32C tox: 2%; ERK AVP inh: 13%; p53ts 39C kill: -5%; Peg3 imprint: -4%; IkB sig inh: 1%[11.4 µM]

Results for Cc1cc(C)cc(Nc2cc(C(=O)NCCCN(Cc3ccccc3)C(C)C)c3ccccc3n2)c1 ?
p53ts 32C tox: -16%; p53ts 39C kill: 16µM*; Peg3 imprint: -12%[10.9 µM]; IkB sig inh: inconclusive

What do the screens show for `CSc1ccccc1N=Cc1nc(-c2ccccc2)oc1O`?
p53ts 32C tox: -6%; ERK AVP inh: 41%; p53ts 39C kill: 6%; Peg3 imprint: -21%; IkB sig inh: inconclusive

Results for CC(C)(C)C(=O)NCCc1nc2ccccc2n1CCCCOc1ccc(Cl)cc1 ?
p53ts 32C tox: 6%; p53ts 39C kill: 32µM*; Peg3 imprint: -7%[10.9 µM]; IkB sig inh: inconclusive

What do the screens show for `CCc1ccc(C2=CC(c3cccc(C)c3)n3c(nc4ccccc43)N2)cc1` (stereo not drawn)?
p53ts 32C tox: 8.9µM*; p53ts 39C kill: 5µM*; Peg3 imprint: -17%[10.9 µM]; IkB sig inh: inconclusive

What do the screens show for `CN(C)CC(CN(C)C)c1ccccn1`?
p53ts 32C tox: -1%[9.22 µM]; ERK AVP inh: -26%[11.5 µM]; p53ts 39C kill: 4%[9.22 µM]; Peg3 imprint: 21%[10.9 µM]; IkB sig inh: 0%[11.4 µM]

Results for C=C(C#N)C(=O)OCC ?
p53ts 32C tox: -6%[1.84 µM]; ERK AVP inh: -6%; p53ts 39C kill: 3%; Peg3 imprint: -5%; IkB sig inh: 3%

Results for CCCN(CCC)CCNC(=O)C1CCN(c2nc3ccc(CC)cc3s2)CC1 ?
p53ts 32C tox: 13µM*; p53ts 39C kill: inconclusive; Peg3 imprint: -12%[10.9 µM]; IkB sig inh: inconclusive

How did O=S(=O)(O)C(c1ccccc1)[C@@H](O)c1ccccc1 (stereo partly drawn) do in these assays?
Peg3 imprint: -16%[10.9 µM]

How did CCCCCCCCCCCCCCCCCC(=O)O[C@H](CC(=O)O)C[N+](C)(C)C do in these assays?
p53ts 32C tox: inconclusive; ERK AVP inh: inconclusive; p53ts 39C kill: inconclusive; IkB sig inh: -8%

What do the screens show for `c1ccc(-c2ccc(N3CCCC4(CCNCC4)C3)cc2)cc1`?
p53ts 32C tox: 20µM*; ERK AVP inh: inconclusive; p53ts 39C kill: 13µM*; IkB sig inh: 5%[11.4 µM]

Results for CCn1cnc2cc(NC(=O)c3ccco3)ccc21 ?
p53ts 32C tox: 13µM*; p53ts 39C kill: 8.9µM*

Results for COc1cccc(C2=CC(c3ccccc3F)n3ncc(C(=O)Nc4ccc(C)cc4)c3N2)c1 (stereo not drawn) ?
p53ts 32C tox: 20%; p53ts 39C kill: 47%; Peg3 imprint: -16%[10.9 µM]; IkB sig inh: inconclusive

What do the screens show for `CN(C)c1ccc(NC(=O)CCCc2ccccc2)cc1`?
p53ts 32C tox: -10%; ERK AVP inh: 20µM*; p53ts 39C kill: -2%; Peg3 imprint: -9%; IkB sig inh: -4%

What do the screens show for `C[C@@]12CCC(=O)C=C1CC[C@H]1[C@@H]2[C@@H](O)C[C@]2(C)[C@@H]1CC[C@@]2(O)C(=O)CO`?
ERK AVP inh: 13%[11.5 µM]; IkB sig inh: inconclusive

Results for CCOC(=O)C1=C(C)NC(=O)N[C@@H]1c1coc2cc(C)cc(C)c2c1=O ?
p53ts 32C tox: 18%[9.22 µM]; ERK AVP inh: -5%[11.5 µM]; p53ts 39C kill: 4%[9.22 µM]; Peg3 imprint: 5%[10.9 µM]; IkB sig inh: 3%[11.4 µM]

What do the screens show for `COc1ccc(N2Cc3cccc(C(=O)Nc4ccc(C)cc4)c3C2=O)cc1`?
p53ts 32C tox: 7%; p53ts 39C kill: -8%; Peg3 imprint: 4%[10.9 µM]; IkB sig inh: -1%

Results for Brc1ccccc1-c1nnc(CSc2nnnn2-c2ccccc2)o1 ?
p53ts 32C tox: -3%; ERK AVP inh: -5%; p53ts 39C kill: -10%; Peg3 imprint: -17%; IkB sig inh: inconclusive

What do the screens show for `COc1ccc(-c2nnc3n2N=C(c2ccccc2)CS3)cc1OC`?
p53ts 32C tox: -5%; ERK AVP inh: 3%; p53ts 39C kill: 7%; Peg3 imprint: -13%; IkB sig inh: -1%

How did O=C1c2ccccc2C(O)(O)[C@@]1(O)[C@]1(O)C(=O)c2ccccc2C1(O)O do in these assays?
p53ts 32C tox: 3%[9.22 µM]; ERK AVP inh: 26%[11.5 µM]; p53ts 39C kill: -3%[9.22 µM]; Peg3 imprint: -4%[10.9 µM]; IkB sig inh: 2%[11.4 µM]

How did Cn1c(C(=O)NCCc2ccccc2)cc2sc(Cl)cc21 do in these assays?
p53ts 32C tox: 16µM*; p53ts 39C kill: 13µM*; Peg3 imprint: -22%[10.9 µM]; IkB sig inh: 5%

How did COC(=O)c1ccccc1NC(=O)Cn1cc(S(=O)(=O)Cc2ccccc2F)c2ccccc21 do in these assays?
p53ts 32C tox: -2%
